# Screening results as filed in PubChem.
# Compounds with a hit are over-represented: about 21% of the library has one in this group of screens.
# Pf growth 96h: Primary qHTS for delayed death inhibitors of the malarial parasite plastid, 96 hour incubation | P. falciparum luciferase reporter growth, 96 h | Potency, µM (titrated, usually from 28.7 µM), inactives show at the top dose activity change, negative = inhibition, hits mostly inhibitors | hit rate 6.9% among 320,000 | AID 504834, 2011; also: potency is read from the fitted curve at half-maximal effect; % is scaled to controls: 0 for no effect and ±100 for the full control effect
#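 96 h incubation, 37 C, 5% CO2, of luciferase-reporter P. falciparum-infected RBCs (2% hematocrit, 0.05% parasitemia final) with test compounds; endpoint luminescence.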
# Shiga inhibitor: A qHTS for Small Molecule Inhibitors of Shiga Toxin | hit rate 9.2% among 290,000 | inhibition, % at 38.7 µM | AID 2315, 2010 | Vero cells, Shiga toxin protein synthesis inhibition reporter; in the data active = inhibition mostly above about 28%, no sharp cut-off; inactive = mostly below about 43%; also: 0% is about no effect
# Cycloheximide cs: Cycloheximide Counterscreen for Small Molecule Inhibitors of Shiga Toxin. max response, %. hit rate 12% among 300,000. AID 2314, 2010. cell reporter, cycloheximide protein synthesis inhibition counterscreen; in the data active = max response mostly above about 13%, no sharp cut-off; inactive = mostly below about 14%; also: read at 38.3 µM for the half of the compounds with a filed dose; 0% is about no effect
# Pf growth 48h: Primary qHTS for delayed death inhibitors of the malarial parasite plastid, 48 hour incubation. Potency, µM (titrated, usually from 28.7 µM), for inactives: top-dose activity change, negative = inhibition, actives largely listed as inhibitors. hit rate 5.9% among 310,000. P. falciparum luciferase growth in erythrocytes, 48 h; also: potency is read from the fitted curve at half-maximal effect; % is scaled to controls: 0 for no effect and ±100 for the full control effect
#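 Erythrocytes infected with P. falciparum carrying an integrated firefly luciferase reporter (2% hematocrit, 0.1% parasitemia final) were exposed to compounds in RPMI 1640 with 0.5% Albumax at 37 C, 5% CO2. Growth inhibition was scored as reduced luminescence.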
# An asterisk follows results filed as active; ? = inconclusive; nt = no result shown; [ ] = remark or other dose. Unless noted, calls follow the shape of the dose curve; as a rule, active = well fitted inhibition curve with a large enough effect; inconclusive = small, poorly fitted or top-dose-only effect, or another doubt; inactive = no such curve, though single readings can be large or run the other way.
SMILES,Pf growth 96h,Shiga inhibitor,Cycloheximide cs,Pf growth 48h
Cc1ccccc1C(=O)NNC(=O)/C=C/c1ccccc1,-6%,5,10,30%
COc1ccc(NC(=O)CSc2nc3c(sc4ccccc43)c(=O)n2CCCN2CCCC2)cc1,?,-4,5,13µM*
CC(C)c1nnc(NC(=O)c2cc3ccccc3o2)s1,35%,111*,33*,180%
Cc1ccc2cc(CCNC(=O)c3cccs3)c(=O)[nH]c2c1C,84%,47*,45*,171%
CCCC(c1nnnn1CS(=O)(=O)c1ccc(C)cc1)N1CCN(CC)CC1 (configuration not stated),26%,6,-4,?
CCN(CC)c1ccc(N=Cc2ccc(N(CC)CC)cc2O)cc1,nt,29,12,1.2µM*
CCOC(=O)C1CCN(S(=O)(=O)c2ccc(Br)c(OCC)c2)CC1,4.7µM*,5,-3,5%
COc1ccccc1C(=O)OCc1ccc2sc(C)nc2c1,4%,78*,28*,27%[5.75 µM]
C=CCNC(=O)c1oc2ccc(S(=O)(=O)N(CC)CC)cc2c1C,10µM*,-4,6,?
O=[N+]([O-])c1ccc(N/N=C/c2ccc[nH]2)cc1,?,66*,84*,-23%
COc1ccc(CN2CCN(C3CCC3)CC2CCO)c(F)c1 (configuration not stated),54%,-8,10,2%
CC(=O)Nc1ccc(N(C)C)cc1[N+](=O)[O-],0%,8,24,2.6µM*
CC1=Nc2cc(C(=O)NCC3CCCO3)ccc2Sc2ccc(C)cc21 (configuration not stated),-5%,-5,-2,?
Cc1ccc(S(=O)(=O)n2ccc(-c3ccc(OCc4c(F)cccc4Cl)cc3)n2)cc1,-109%,4,1,9.3µM*
O=C1c2ccccc2C(=O)N1c1ccc(Cc2ccncc2)cc1,-2%,38,15*,27%
CCn1ncc(NC(=S)NCCc2ccc(OC)c(OC)c2)c1C(N)=O,2%,-7,-3,8%
CCS(=O)CC(=O)Nc1c(-c2ccccc2)oc2ccccc2c1=O (configuration not stated),21%,13,12,1%
CC(=O)Nc1ccc(-c2cc(N)n(-c3ccccc3)n2)cc1,118%,69*,64*,90%
COc1cc2c(cc1NC(=O)COc1ccccc1OC)oc1ccccc12,0%,36,5,36%
O=C(c1ccc2c(c1)OCO2)N1CCCc2ccccc21,nt,74*,40*,20%
c1ccc(-c2csc3ncnc(NCc4ccccn4)c23)cc1,?,-6,-3,?
Cc1ccc(SCCNC(=O)c2ccccc2F)cc1,?,25,13*,30%
CC(C)(C)C(=O)Nc1cc(C(F)(F)F)ccc1N1CCOCC1,-6%,17,-1,?
O=C(CSc1ccccc1)NCC1(N2CCOCC2)CCCCC1,2%,nt,nt,-2%
COc1ccc(/C=C\C(=O)c2c(O)ccc3c(C)cc(=O)oc23)cc1,nt,-33,10,?
CCOC(=O)C1=C(C)N(C)C(C)=C(C(=O)OCC)C1c1ccccc1,?,-13,-2,5.2µM*
CCc1ccc(C(=O)CN(C#N)c2nc(C)cc(C)n2)cc1,?,25,4,0%
C/C(=C\C(=O)c1cccnc1)Nc1ccc(O)cc1,-20%,26*,28*,nt
O=C(CSCc1ccc(F)cc1)Nc1ccc(N2CCOCC2)cc1N1CCOCC1,13µM*,nt,nt,5.9µM*
Cc1ccc2c(CC(=O)Nc3c(C(=O)c4ccc(F)cc4)oc4ccccc34)coc2c1C,nt,-3,5,nt
